# Test results: the supplement of paper PMC8728848
# The sample as a whole holds a higher share of the strongest signals than the screen did.
# B1: Neuropilin-1 (Homo sapiens), O14786 (protein)
# chain: FKCMEALGMESGEIHSDQITASSQYSTNWSAERSRLNYPENGWTPGEDSYREWIQVDLGLLRFVTAVGTQGAISKETKKKYYVKTYKIDVSSNGEDWITIKEGNKPVLFQGNTNPTDVVVAVFPKPLITRFVRIKPATWETGISMRFEVYGCKITDYPCSGMLGMVSGLISDSQITSSNQGDRNWMPENIRLVTSRSGWALPPAPHSYINEWLQIDLGEEKIVRGIIIQGGKHRENKVFMRKFKIGYSNNGSDWKMIMDDSKRKAKSFEGNNNYDTPELRTFPALSTRFIRIYPERATHGGLGLRMELLGCEVE
# B2: Adiponectin (Rattus norvegicus), Q8K3R4 (protein)
# chain: MLLLQALLFLLILPSHEGITATEGPGALVPPPKETCAGWMAGIPGYPGHNGIPGRDGRDGTPGEKGEKGDAGVLGPKGDPGDAGMTGAEGPRGFPGTPGRKGEPGEAAYMYHSAFSVGLETRVTVPNVPIRFTKIFYNQQNHYDGSTGKFHCNIPGLYYFSYHITVYMKDVKVSLFKKDKAVLFTYDQYQEKNVDQASGSMLLHLEVGDQVWLQVYGEGDNNGLYADNVNDSTFTGFLLYHDTN
# Tests used:
# Experiment in all cases: glycan array binding signal (z-score within array); higher = stronger binding
# Settings in all cases: glycan notation: IUPAC condensed, linker removed
# [1] = biological target: Fuc(a1-2)Gal(b1-3)GlcNAc(b1-2)Man(a1-3)[Fuc(a1-2)Gal(b1-3)GlcNAc(b1-2)Man(a1-6)]Man(b1-4)GlcNAc(b1-4)GlcNAc
# Procedure, shortened: (§1)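 Columns mapping to the same glycan were averaged after glycan names were converted to IUPAC-condensed notation. The data come from 3228 arrays in the Consortium for Functional Glycomics database, limited to those with an available protein sequence. Binding is reported as a within-array Z-score averaged across arrays of one protein sequence and across linkers.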
# [2] = biological target: Fuc(a1-2)Gal(b1-4)GlcNAc(b1-2)Man(a1-3)[Fuc(a1-2)Gal(b1-4)GlcNAc(b1-2)Man(a1-6)]Man(b1-4)GlcNAc(b1-4)GlcNAc
# Procedure, shortened: as §1
# [3] = biological target: Fuc(a1-2)Gal(b1-4)[Fuc(a1-3)]GlcNAc(b1-2)Man(a1-3)[Fuc(a1-2)Gal(b1-4)[Fuc(a1-3)]GlcNAc(b1-2)Man(a1-6)]Man(b1-4)GlcNAc(b1-4)GlcNAc
# Procedure, shortened: as §1
# [4] = biological target: Fuc(a1-2)[Gal(a1-3)]Gal(b1-4)GlcNAc(b1-2)Man(a1-3)[Fuc(a1-2)[Gal(a1-3)]Gal(b1-4)GlcNAc(b1-2)Man(a1-6)]Man(b1-4)GlcNAc(b1-4)GlcNAc
# Procedure, shortened: as §1
# [5] = biological target: Fuc(a1-2)[GalNAc(a1-3)]Gal(b1-4)GlcNAc(b1-2)Man(a1-3)[GalNAc(a1-3)[Fuc(a1-2)]Gal(b1-4)GlcNAc(b1-2)Man(a1-6)]Man(b1-4)GlcNAc(b1-4)GlcNAc
# Procedure, shortened: as §1
# [6] = biological target: Fuc(a1-3)[Gal(b1-4)]Glc6S
# Procedure, shortened: as §1
# [7] = biological target: Fuc(a1-3)[Gal(b1-4)]GlcNAc
# Procedure, shortened: as §1
# [8] = biological target: Fuc(a1-3)[Gal(b1-4)]GlcNAc(b1-2)Man(a1-3)[Fuc(a1-3)[Gal(b1-4)]GlcNAc(b1-2)Man(a1-6)]Man(b1-4)GlcNAc(b1-4)GlcNAc
# Procedure, shortened: as §1
# [9] = biological target: Fuc(a1-3)[Gal3S(b1-4)]GlcNAc
# Procedure, shortened: as §1
# Gal(a1-6)Glc = biological target: Gal(a1-6)Glc
# Procedure, shortened: as §1
# [10] = biological target: Gal(b1-3)Gal(b1-4)GlcNAc(b1-2)Man(a1-3)[Gal(b1-3)Gal(b1-4)GlcNAc(b1-2)Man(a1-6)]Man(b1-4)GlcNAc(b1-4)GlcNAc
# Procedure, shortened: as §1
# [11] = biological target: Gal(b1-3)[Neu5Ac(a2-6)]GalNAc
# Procedure, shortened: as §1
# [12] = biological target: Gal(b1-4)GalNAc(b1-3)[Fuc(a1-2)]Gal(b1-4)GlcNAc
# Procedure, shortened: as §1
# Gal(b1-4)Glc = biological target: Gal(b1-4)Glc
# Procedure, shortened: as §1
# [13] = biological target: Gal(b1-4)GlcNAc(b1-2)Man(a1-3)[Man(a1-6)]Man(b1-4)GlcNAc(b1-4)GlcNAc
# Procedure, shortened: as §1
# [14] = biological target: Gal(b1-4)GlcNAc(b1-3)Gal(b1-4)GlcNAc
# Procedure, shortened: as §1
# [15] = biological target: Gal3S(b1-4)[Fuc(a1-3)]Glc
# Procedure, shortened: as §1
# Gal4S(b1-4)GlcNAc = biological target: Gal4S(b1-4)GlcNAc
# Procedure, shortened: as §1
# Gal6S(b1-4)GlcNAc = biological target: Gal6S(b1-4)GlcNAc
# Procedure, shortened: as §1
# [16] = biological target: GalNAc(b1-4)GlcNAc(b1-2)Man(a1-3)[GalNAc(b1-4)GlcNAc(b1-2)Man(a1-6)]Man(b1-4)GlcNAc(b1-4)GlcNAc
# Procedure, shortened: as §1
# GlcA(b1-6)Gal = biological target: GlcA(b1-6)Gal
# Procedure, shortened: as §1
# [17] = biological target: GlcNAc(a1-4)Gal(b1-4)GalNAc
# Procedure, shortened: as §1
# [18] = biological target: GlcNAc(a1-4)Gal(b1-4)GlcNAc(b1-3)Gal(b1-4)GlcNAc
# Procedure, shortened: as §1
# [19] = biological target: GlcNAc(b1-2)Man(a1-3)[GlcNAc(b1-2)Man(a1-6)]Man(b1-4)GlcNAc(b1-4)GlcNAc
# Procedure, shortened: as §1
# [20] = biological target: Man(a1-3)[Man(a1-6)]Man(b1-4)GlcNAc(b1-4)GlcNAc
# Procedure, shortened: as §1
# [21] = biological target: Neu5Ac(a2-3)Gal(b1-3)GalNAc
# Procedure, shortened: as §1
# [22] = biological target: Neu5Ac(a2-3)Gal(b1-3)[Fuc(a1-4)]GlcNAc(b1-3)Gal(b1-4)[Fuc(a1-3)]GlcNAc
# Procedure, shortened: as §1
# [23] = biological target: Neu5Ac(a2-3)Gal(b1-4)[Fuc(a1-3)]GlcNAc(b1-6)[Gal(b1-3)]GalNAc
# Procedure, shortened: as §1
# [24] = biological target: Neu5Ac(a2-6)Gal(b1-4)GlcNAc
# Procedure, shortened: as §1
# [25] = biological target: Fuc(a1-2)Gal(b1-3)[Fuc(a1-4)]GlcNAc(b1-2)Man(a1-3)[Fuc(a1-2)Gal(b1-3)[Fuc(a1-4)]GlcNAc(b1-2)Man(a1-6)]Man(b1-4)GlcNAc(b1-4)GlcNAc
# Procedure, shortened: as §1
# [26] = biological target: Fuc(a1-2)[Gal(a1-4)]Gal(b1-4)GlcNAc
# Procedure, shortened: as §1
# Gal(a1-3)Gal(b1-4)Glc = biological target: Gal(a1-3)Gal(b1-4)Glc
# Procedure, shortened: as §1
# Gal(a1-4)Gal(b1-4)GlcNAc = biological target: Gal(a1-4)Gal(b1-4)GlcNAc
# Procedure, shortened: as §1
# Gal(b1-3)GalNAc = biological target: Gal(b1-3)GalNAc
# Procedure, shortened: as §1
# [27] = biological target: Gal(b1-4)GlcNAc(a1-6)Gal(b1-4)GlcNAc
# Procedure, shortened: as §1
# [28] = biological target: Gal(b1-4)GlcNAc(b1-3)Gal(b1-4)GlcNAc(b1-3)Gal(b1-4)GlcNAc
# Procedure, shortened: as §1
# [29] = biological target: Gal(b1-4)GlcNAc(b1-3)[Gal(b1-4)GlcNAc(b1-6)]Gal(b1-4)GlcNAc
# Procedure, shortened: as §1
# Gal3S(b1-3)GlcNAc = biological target: Gal3S(b1-3)GlcNAc
# Procedure, shortened: as §1
# [30] = biological target: Gal3S(b1-3)[Fuc(a1-4)]GlcNAc
# Procedure, shortened: as §1
# Gal3S4S(b1-4)GlcNAc = biological target: Gal3S4S(b1-4)GlcNAc
# Procedure, shortened: as §1
# Gal6S(b1-4)GlcNAc6S = biological target: Gal6S(b1-4)GlcNAc6S
# Procedure, shortened: as §1
# GalNAc(a1-3)Gal = biological target: GalNAc(a1-3)Gal
# Procedure, shortened: as §1
# GlcA(b1-3)GlcNAc = biological target: GlcA(b1-3)GlcNAc
# Procedure, shortened: as §1
# [31] = biological target: GlcNAc(b1-4)GlcNAc(b1-4)GlcNAc
# Procedure, shortened: as §1
# [32] = biological target: Man(a1-3)[Man(a1-6)]Man(a1-6)[Man(a1-3)]Man(b1-4)GlcNAc(b1-4)GlcNAc
# Procedure, shortened: as §1
# Man(b1-4)GlcNAc = biological target: Man(b1-4)GlcNAc
# Procedure, shortened: as §1
# Neu5Ac(a2-3)Gal = biological target: Neu5Ac(a2-3)Gal
# Procedure, shortened: as §1
# [33] = biological target: Neu5Ac(a2-3)Gal(b1-4)[Fuc(a1-3)]GlcNAc
# Procedure, shortened: as §1
# [34] = biological target: Neu5Ac(a2-6)Gal(b1-4)GlcNAc(b1-2)Man(a1-3)Man(b1-4)GlcNAc(b1-4)GlcNAc
# Procedure, shortened: as §1
# [35] = biological target: Neu5Ac(a2-6)Gal(b1-4)GlcNAc(b1-2)Man(a1-6)[GlcNAc(b1-2)Man(a1-3)]Man(b1-4)GlcNAc(b1-4)GlcNAc
# Procedure, shortened: as §1
# [36] = biological target: Neu5Ac(a2-8)Neu5Ac(a2-3)[GalNAc(b1-4)]Gal(b1-4)Glc
# Procedure, shortened: as §1
# [37] = biological target: Neu5Ac(a2-8)Neu5Ac(a2-8)Neu5Ac(a2-8)Neu5Ac(a2-3)[GalNAc(b1-4)]Gal(b1-4)Glc
# Procedure, shortened: as §1
# [38] = biological target: Neu5Gc(a2-3)Gal(b1-4)GlcNAc
# Procedure, shortened: as §1
binder,measurement,setting,value
B1,glycan array binding signal (z-score),[1],1.14
same,glycan array binding signal (z-score),[2],5.83
same,glycan array binding signal (z-score),[3],4.73
same,glycan array binding signal (z-score),[4],6.43
same,glycan array binding signal (z-score),[5],5.34
same,glycan array binding signal (z-score),[6],0.455
same,glycan array binding signal (z-score),[7],-0.168
same,glycan array binding signal (z-score),[8],10.4
same,glycan array binding signal (z-score),[9],-0.158
same,glycan array binding signal (z-score),Gal(a1-6)Glc,-0.168
same,glycan array binding signal (z-score),[10],6.05
same,glycan array binding signal (z-score),[11],-0.23
same,glycan array binding signal (z-score),[12],-0.281
same,glycan array binding signal (z-score),Gal(b1-4)Glc,-0.292
same,glycan array binding signal (z-score),[13],-0.228
same,glycan array binding signal (z-score),[14],-0.228
same,glycan array binding signal (z-score),[15],0.036
same,glycan array binding signal (z-score),Gal4S(b1-4)GlcNAc,-0.235
same,glycan array binding signal (z-score),Gal6S(b1-4)GlcNAc,-0.225
same,glycan array binding signal (z-score),[16],0.263
same,glycan array binding signal (z-score),GlcA(b1-6)Gal,-0.189
same,glycan array binding signal (z-score),[17],1.27
same,glycan array binding signal (z-score),[18],-0.004
same,glycan array binding signal (z-score),[19],-0.176
same,glycan array binding signal (z-score),[20],-0.133
same,glycan array binding signal (z-score),[21],-0.216
same,glycan array binding signal (z-score),[22],0.065
same,glycan array binding signal (z-score),[23],0.942
same,glycan array binding signal (z-score),[24],-0.254
B2,glycan array binding signal (z-score),[1],4.69
same,glycan array binding signal (z-score),[25],2.87
same,glycan array binding signal (z-score),[26],-0.75
same,glycan array binding signal (z-score),Gal(a1-3)Gal(b1-4)Glc,2.17
same,glycan array binding signal (z-score),Gal(a1-4)Gal(b1-4)GlcNAc,-0.311
same,glycan array binding signal (z-score),Gal(b1-3)GalNAc,-0.573
same,glycan array binding signal (z-score),[27],-0.335
same,glycan array binding signal (z-score),[28],3.09
same,glycan array binding signal (z-score),[29],0.332
same,glycan array binding signal (z-score),Gal3S(b1-3)GlcNAc,-0.814
same,glycan array binding signal (z-score),[30],1.13
same,glycan array binding signal (z-score),Gal3S4S(b1-4)GlcNAc,0.706
same,glycan array binding signal (z-score),Gal6S(b1-4)GlcNAc,1.04
same,glycan array binding signal (z-score),Gal6S(b1-4)GlcNAc6S,-0.915
same,glycan array binding signal (z-score),GalNAc(a1-3)Gal,2.96
same,glycan array binding signal (z-score),[16],4.32
same,glycan array binding signal (z-score),GlcA(b1-3)GlcNAc,-0.577
same,glycan array binding signal (z-score),GlcA(b1-6)Gal,-0.389
same,glycan array binding signal (z-score),[31],4.87
same,glycan array binding signal (z-score),[32],-0.767
same,glycan array binding signal (z-score),Man(b1-4)GlcNAc,0.155
same,glycan array binding signal (z-score),Neu5Ac(a2-3)Gal,0.212
same,glycan array binding signal (z-score),[33],0.007
same,glycan array binding signal (z-score),[34],0.717
same,glycan array binding signal (z-score),[35],-0.838
same,glycan array binding signal (z-score),[36],0.022
same,glycan array binding signal (z-score),[37],0.861
same,glycan array binding signal (z-score),[38],-0.295
